This passage reports growth results from PubChem BioAssay (NCI).

Among the test systems are DU-145 prostate; K-562 leukemia; MALME-3M melanoma; MDA-MB-231 breast; RXF 393 renal; SF-268 CNS; SF-295 CNS; SF-539 CNS; UACC-257 melanoma; M14 melanoma.
Experiment in all cases: NCI-60 one-dose screen, 48 h (100 = growth as untreated, 0 = no growth, -100 = all killed)
What all share (details): 10 µM unless noted

Compounds without any hit were thinned out: in the full panel of roughly 83,000, 20% have a hit.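 Single-concentration screen, 48 h exposure, 96-well plates. Endpoint: percent growth. Below 10 = active.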 A number with no mark means an inactive call. Calls of active or inactive are those of the source.

For the molecule `CCCOC(=O)N[C@H]1CCc2c(Br)c(OC)c(OC)c(OC)c2-c2ccc(SC)c(=O)cc21`, the growth in the assay on DU-145 prostate was -15.7% (active); in the assay with K-562 leukemia, 10.1%; in the assay on MALME-3M melanoma it was 38.4%; with MDA-MB-231 breast it was -13.4% (active); in the assay on RXF 393 renal it was 13.8%; with SF-268 CNS, 17.8%. In addition, the growth with SF-295 CNS was 5.54% (active); in the assay with SF-539 CNS it was 0.697% (active); with UACC-257 melanoma, 64.5%; in the assay with M14 melanoma, -26.3% (active).

On to `CCCCCCCC[N+](C)(CCCCCCCC)CCCCCCCC`, for which the growth was -100% (active) in the assay on DU-145 prostate; 86.9% in the assay with K-562 leukemia; -91.7% (active) with MALME-3M melanoma; -87% (active) in the assay on MDA-MB-231 breast; -100% (active) in the assay with RXF 393 renal; -100% (active) in the assay on SF-268 CNS. The growth in the assay on SF-295 CNS is -94.8% (active); in the assay on SF-539 CNS, -100% (active); in the assay with UACC-257 melanoma, -95.2% (active); with M14 melanoma, -94.1% (active).

On to `CN1CCC(O)(c2ccc(F)cc2)C(C(=O)c2ccc(F)cc2)C1` (stereo not given), for which the growth with DU-145 prostate is 107%; in the assay on K-562 leukemia, 99.1%; with MALME-3M melanoma, 84.6%; in the assay on MDA-MB-231 breast, 104%; in the assay with RXF 393 renal, 103%; in the assay on SF-268 CNS it was 106%. For the same molecule, the growth in the assay with SF-295 CNS was 110%; in the assay on SF-539 CNS, 96.8%; with UACC-257 melanoma it was 106%; with M14 melanoma it was 106%.

As for `Cc1ccc(N2COOC3(OOC2)C2CC4CC(C2)CC3C4)cc1`, the growth with DU-145 prostate is 109%; in the assay with K-562 leukemia it was 72.6%; with MALME-3M melanoma it was 110%; in the assay on MDA-MB-231 breast it was 112%; with RXF 393 renal it was 115%; with SF-268 CNS, 97.9%. The growth is 95.5% in the assay with SF-295 CNS, 96.5% in the assay on SF-539 CNS, 95.3% in the assay on UACC-257 melanoma and 97.8% in the assay on M14 melanoma.

As for `Fc1c[c-]c(-c2ccccn2)c(F)c1.[CH3-].[Pt+2].c1ccc([PH+](c2ccccc2)c2ccccn2)cc1`, the growth with DU-145 prostate is 15.9%; in the assay on K-562 leukemia, 4.86% (active); in the assay with MALME-3M melanoma, -75.5% (active); in the assay on MDA-MB-231 breast, -70.6% (active); with RXF 393 renal it was -64.8% (active); with SF-268 CNS it was 22.8%. For the same molecule, the growth in the assay on SF-295 CNS is 5.67% (active); with SF-539 CNS, -46.7% (active); in the assay on UACC-257 melanoma, 0.865% (active); in the assay with M14 melanoma, -30.4% (active).

Regarding `COc1ccc2c(c1)c(-c1nc(-c3c[nH]c4ncccc34)cs1)cn2CCCCN1CCCCC1`, the growth in the assay with DU-145 prostate is -14.6% (active); with K-562 leukemia it was -73.7% (active); with MALME-3M melanoma it was -76.1% (active); with MDA-MB-231 breast it was -75.9% (active); with RXF 393 renal it was -85.8% (active); in the assay with SF-268 CNS it was -50.9% (active). Further, the growth with SF-295 CNS was -64.9% (active); with SF-539 CNS, -80.9% (active); with UACC-257 melanoma, -82.3% (active); with M14 melanoma, -88% (active).

Turning to `COC(=O)[C@@H](C)C[C@H](Cc1ccccc1)NC(=O)c1csc([C@@H](C[C@H](C(C)C)N(C)C(=O)[C@@H](NC(=O)CN(C)C)C2CC2)OC(C)=O)n1`, the growth is 3.44% (active) in the assay on DU-145 prostate; 9.12% (active) in the assay with K-562 leukemia; 69.8% in the assay with MALME-3M melanoma; 24.2% with MDA-MB-231 breast; 37.6% in the assay with RXF 393 renal; 33.3% in the assay on SF-268 CNS. In addition, the growth in the assay with SF-295 CNS is 13.5%; in the assay on SF-539 CNS it was 0.502% (active); with UACC-257 melanoma, 60.3%; in the assay with M14 melanoma, 13%.

Consider `C[S+]1C=Cc2ccccc2C1c1ccc(Cl)cc1` (stereo not given), for which the growth was 99.8% in the assay with DU-145 prostate; 78.8% with K-562 leukemia; 103% in the assay on MALME-3M melanoma; 103% in the assay with MDA-MB-231 breast; 74.8% in the assay on RXF 393 renal; 47.1% in the assay on SF-268 CNS. Also, the growth with SF-295 CNS is 68%; with SF-539 CNS it was 104%; with UACC-257 melanoma it was 92.5%; in the assay on M14 melanoma, 83.6%.

Regarding `CCOC(=O)[C@@H](C)C[C@H](Cc1ccccc1)NC(=O)c1csc([C@@H](C[C@H](C(C)C)N(C)C(=O)CNC(=O)[C@H]2CCCCN2C)OC(C)=O)n1`, the growth in the assay on DU-145 prostate is 9.26% (active); in the assay on K-562 leukemia, 6.73% (active); in the assay with MALME-3M melanoma, 76.1%; with MDA-MB-231 breast, 14.5%; in the assay with RXF 393 renal, -13.8% (active); in the assay with SF-268 CNS, 46.6%. Further, the growth in the assay with SF-295 CNS is 5.3% (active); in the assay on SF-539 CNS, -8.42% (active); in the assay on UACC-257 melanoma it was 58.7%; in the assay with M14 melanoma it was -20.9% (active).

On to `CN1CCCCC1C(C)(O)c1ccccc1` (stereo not given), for which the growth in the assay on DU-145 prostate was 111%; in the assay on K-562 leukemia, 114%; in the assay on MALME-3M melanoma, 97.6%; with MDA-MB-231 breast, 112%; in the assay on RXF 393 renal, 116%; in the assay on SF-268 CNS, 101%. Besides, the growth is 96.2% with SF-295 CNS, 93.6% in the assay on SF-539 CNS, 96.5% with UACC-257 melanoma and 92.9% in the assay on M14 melanoma.

Turning to `CN[C@@]1(c2ccccc2Cl)CCCC[C@@H]1NCC1CCCO1` (stereo not given in full), the growth with DU-145 prostate was 111%; in the assay with K-562 leukemia it was 100%; in the assay with MALME-3M melanoma, 95.3%; in the assay on MDA-MB-231 breast, 105%; in the assay with RXF 393 renal, 106%; in the assay on SF-268 CNS it was 103%. In addition, the growth with SF-295 CNS was 98.2%; in the assay with SF-539 CNS it was 97%; with UACC-257 melanoma, 96.5%; with M14 melanoma it was 101%.
